Sampled rows, rich in hits. Any-hit rate of the full collection: about 11%.
Pf growth 48h: inhibits P. falciparum growth in the first generation, 48 h; AID 504832; P. falciparum luciferase growth in erythrocytes, 48 h; 310,000 compounds, 5.9% hits; Potency, µM (titrated, usually from 28.7 µM), inactives show top-dose activity change, negative = inhibition, usual class: inhibitors
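Cell-based growth assay: transgenic P. falciparum expressing firefly luciferase, cultured in red cells within RPMI 1640 containing 0.5% w/v Albumax, 24 mM bicarbonate and gentamycin. A drop in luciferase activity indicates inhibition.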
AmpC inh no detg: blocks E. coli AmpC beta-lactamase in detergent-free assay; P00811; AmpC nitrocefin hydrolysis, absorbance 480 nm, 0.0001% Triton; Potency, µM (top dose mostly 57.1 µM), for inactives: top-dose activity change, negative = inhibition, actives largely listed as inhibitors; 330,000 compounds, 0.52% hits; AID 485341;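 further: plate controls were no compound for no effect and no enzyme for full effect; nearly all actives have a fitted effect of over 20% in size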
Target sequence (P00811 whole entry, looked up): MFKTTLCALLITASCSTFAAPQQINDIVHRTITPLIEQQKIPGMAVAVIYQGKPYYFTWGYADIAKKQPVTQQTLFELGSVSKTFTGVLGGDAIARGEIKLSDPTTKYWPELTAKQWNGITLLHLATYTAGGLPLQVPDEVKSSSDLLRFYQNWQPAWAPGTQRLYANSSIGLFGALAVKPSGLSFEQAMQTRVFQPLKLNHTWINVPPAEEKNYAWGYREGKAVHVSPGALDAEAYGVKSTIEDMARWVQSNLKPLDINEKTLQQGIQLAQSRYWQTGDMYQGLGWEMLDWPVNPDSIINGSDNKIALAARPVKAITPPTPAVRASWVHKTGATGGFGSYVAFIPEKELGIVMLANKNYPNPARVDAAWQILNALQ
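20 mM phosphate pH 7.0 + 0.01% (detergent screen) or 0.0001% Triton X-100; 5.3 nM AmpC reagent; cpd preinc 15 min RT; nitrocefin (800 uM stock) to start; A480 q20 s × 4 min; Activity was normalised to no-enzyme and no-compound control wells.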
AmpC detergent: AmpC beta-lactamase inhibition with detergent present; Potency, µM (highest dose often 114 µM), without a hit: top-dose activity change, negative = inhibition, usual class: inhibitors; AmpC hydrolysis of nitrocefin, absorbance 480 nm, 0.01% Triton; 370,000 compounds, 0.041% hits; P00811;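 further: 0% = no-compound wells and -100% = no-enzyme wells; nearly all actives have a fitted effect of over 25% in size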
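AmpC (5.3 nM in the dispensed reagent) in 20 mM phosphate pH 7.0 with 0.01% (detergent screen) or 0.0001% Triton X-100 was preincubated with compounds for 15 min at room temperature. Nitrocefin was then added from an 800 uM solution, and hydrolysis was followed at 480 nm.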
HCV inhibitor: inhibitors of hepatitis C virus infection | Huh7.5.1 HCVcc-Cre infection, luciferase reporter, 44 h | Potency, µM (top dose mostly 41.8 µM), inactives show at the highest dose activity change, negative = inhibition, usual class: inhibitors | 340,000 compounds, 3.4% hits
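Cells seeded at 1,000/well and cultured 4 h, then compounds added followed by HCVcc-Cre virus (~0.5 moi). After 44 h further culture, luciferase substrate was added, plates held 15 min at room temperature, and luminescence read for 15 sec.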
Pf growth 96h: P. falciparum growth inhibition at 96 hours. P. falciparum luciferase reporter growth, 96 h. 320,000 compounds, 6.9% hits. Potency, µM (titrated, usually from 28.7 µM), for inactives: at the top dose activity change, negative = inhibition, actives largely listed as inhibitors
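P. falciparum expressing integrated firefly luciferase grown in erythrocytes (2% hematocrit, 0.05% parasitemia final) with compounds for 96 hours at 37 C, 5% CO2. Growth inhibition read as loss of luminescence after adding luciferase detection reagent.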
AMA1 RON2 block: inhibitors of Plasmodium falciparum AMA1-RON2 interaction. AlphaScreen AMA1-biotinylated RON2 peptide binding. Potency, µM (doses to about 58.2 µM), inactives show at the highest dose activity change, negative = inhibition, hits mostly inhibitors. 360,000 compounds, 0.2% hits. AID 720542;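 further: 0% = vehicle wells and -100% = peptide control; nearly all actives have a fitted effect of over 45% in size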
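AMA1 (3D7) with his tag at 25 nM final met compounds first, then biotinylated RON2 peptide at 25 nM; detection used donor plus acceptor beads, 10 µg/mL apiece, read by AlphaScreen after 30 min at room temperature.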
* marks the source's active call; other numbers are inactive results; i = inactive; ? = inconclusive; . = no result given; ! = not active in a repeat; [ ] = remark or other dose. The call rests on the fitted dose curve; in most records, active means well fitted curve in the direction sought with a large enough effect; inconclusive means small, poorly fitted or top-dose-only effect, or another doubt; inactive means no such curve, though single readings can be large; an effect the other way counts as inactive or inconclusive. Unless noted, on the % scale 0 is the no-effect control and ±100 the full control effect; potency means the concentration at half of the fitted maximal effect.

SMILES	Pf growth 48h	AmpC inh no detg	AmpC detergent	HCV inhibitor	Pf growth 96h	AMA1 RON2 block
Cc1ccc2c(c1)-c1c(ssc1=S)C(C)(C)N2C(=O)CSc1nncn1C	?	105.0%	1.1%	10µM*	5.1%	-20.7%
COc1ccc(OC2C(=O)N(CCc3ccc(OC)c(OC)c3)C2c2ccc3c(c2)OCO3)cc1 (stereo not drawn)	?	78.1%	3.1%	?	?	-9.4%
CCOC(=O)Nc1ccc2c(c1)N(C(=O)OC)c1ccccc1CC2	5.4%	24.7%	0.8%	-5.1%	-8.3%	-4.7%
COc1ccc(C2=C(Nc3ccc(C)cc3)c3ccccc3C2=O)cc1	0.828µM*	-20.9%	?	-25.3%	-15.1%	-29.7%
O=C(O)/C(=C/c1ccco1)NC(=O)c1ccc(Br)o1	?	-42.8%	-16.1%	8.8%	13.1µM*	-3.2%
O=[N+]([O-])c1cc(C(F)(F)F)cc([N+](=O)[O-])c1NCCNC(=S)Nc1ccc(Cl)c(Cl)c1	9.28µM*	?	-5.2%	?	?	-2.6%
OCCOC[C@H]1O[C@H](OCCO)[C@H](OCCO)[C@@H](OCCO)[C@@H]1OCCO (tested in a mixture with another compound)	-4.6%	.	.	.	4.4%	.
CCOC(=O)c1c(-c2ccccc2)oc2ccc(NS(=O)(=O)c3ccc(C)cc3C)cc12	.	.	12.7%	.	.	.
CCOc1ccc(CNC(=O)c2cnc(SC)nc2C)cc1	.	.	16.9%	.	.	.
CCCCC(=O)Nc1cc(C)c(O)c(-c2nc3ncccc3o2)c1	.	.	2.6%	.	.	.
COCCn1c(SC(C)C(=O)NCC2CCCO2)nc2scc(-c3ccc(F)cc3)c2c1=O (stereo not drawn)	13.1µM*	201.6%	0.0%	?	?	-4.1%
O=C(Nc1ccccc1N1CCOCC1)c1ccc(F)c(S(=O)(=O)N2CCOCC2)c1	?	-1.6%	-17.9%	8.6%	2.08µM*	-0.2%
CNC(=S)N1N=C(c2ccc(OC)cc2)CC1c1ccc(Cl)cc1Cl (stereo not drawn)	11.7µM*	1.7%	-0.2%	2.9%	5.86µM*	-7.5%
O=C(Nc1cc(F)ccc1F)c1cc2nc(-c3ccco3)cc(C(F)(F)Cl)n2n1	.	.	5.6%	.	.	.
COc1cccc(-c2nc(-c3ccccc3)c(-c3ccccc3)[nH]2)c1OCC(=O)O	?	3.0%	?	0.7%	182.9%	-25.5%
N#CC1=C(N)Oc2cc(N)ccc2C1c1ccsc1 (stereo not drawn)	3.9%	-13.4%	-10.5%	-6.5%	10.4µM*	0.0%
COc1ccc2oc(-c3cccc(NC(=O)c4sc5c([N+](=O)[O-])cccc5c4Cl)c3)nc2c1	.	.	-2.2%	.	.	.
Cc1ccc(NC2=C(NCCO)C(=O)c3ccccc3C2=O)cc1	5.86µM*	-21.0%	-10.2%	5.0%	66.6%	?
COc1ccc(C(=O)NNC(=O)CSc2nnc(COc3ccccc3)n2C)cc1	-26.0%	?	-4.4%	8.3%	-11.5%	18.0%
CCc1c(C)nc(N)n2c(SCC(=O)Nc3ccccc3OC)nnc12	-4.3%	-12.5%	-16.1%	26.1%	10.4µM*	6.5%
CC(C(=O)Nc1cccc([N+](=O)[O-])c1)N1CCN(C/C=C/c2ccccc2)CC1 (stereo not drawn)	?	145.4%	?	?	13.1µM*	-16.3%
CC(C)Cn1c(-c2csc3c2CCCC3)n[nH]c1=S	11.7µM*	-14.3%	5.4%	1.6%	?	24.2%
COc1ccc(CN(Cc2cccnc2)C(=S)NCCc2ccccc2)cc1OC	?	190.5%	?	19.1%	14.7µM*	12.5%
Cc1ccc(C(=O)c2oc3ccccc3c2NC(=O)COc2ccc(C(C)C)cc2)cc1	.	.	27.7%	.	.	.
C[C@@H]1C[C@H]2[C@@H]3CCC4=CC(=O)C=C[C@]4(C)[C@@]3(F)[C@@H](O)C[C@]2(C)[C@@]1(O)C(=O)COP(=O)(O)O	33.7%	0.4%	-1.1%	2.3%[8.37 µM]	39.4%	-0.4%
SMILES	Pf growth 48h	AmpC inh no detg	AmpC detergent	HCV inhibitor	Pf growth 96h	AMA1 RON2 block
CCCCc1nc(Cl)c(CO)n1Cc1ccc(-c2ccccc2-c2nn[nH]n2)cc1	13.5µM*!	-29.7%	?	0.562µM*	7.57µM*	7.5%
O=C(O)CCC(=O)c1ccc(C2CCCCCC2)cc1	.	.	.	.	.	-6.5%
Oc1c(Br)cc(C=Nc2ccc3nc(-c4ccccc4)[nH]c3c2)c(O)c1Br	?	-36.4%	3.6%	-17.3%	16.8%	41.3%
O=C(c1ccc(OC2CCN(C/C=C/c3ccccc3)CC2)cc1)N1CCCC1	2.94µM*	125.5%	-7.2%	-1.0%	10.4µM*	-0.5%
CCc1ccc(N2C(=O)CN(Cc3ccc(OC)c(OC)c3)C2=S)cc1	?	55.2%	?	?	44.6%	-15.8%
COc1ccccc1CNC(=O)CN1C(=O)CCn2nc(-c3ccccc3)cc21	.	.	27.2%	.	.	.
Nc1c2c(nc3ccn(Cc4ccccc4)c(=O)c13)CCC2	.	-20.8%	-10.7%	-7.0%	2.94µM*	3.9%
Cc1cc(NC2CCCC2)n2nc(C)c(-c3ccccc3)c2n1	?	30.0%	0.9%	?	?	7.8%
O=C(NCc1cccs1)c1ccc(Cn2c(SCc3cccc(F)c3)nc3cccnc32)cc1	.	.	4.5%	.	.	.
CCOc1ccc(CCNC(=O)c2cnc(C)cn2)cc1OCC	-0.5%	-11.5%	3.5%	-8.3%	-11.3%	-8.6%
COP(=O)(OC)OC(C(=O)c1ccccc1)c1ccc(Cl)cc1 (stereo not drawn)	.	.	.	.	.	0.8%
CCOC(OCC)P(=O)(c1ccccc1)c1ccccc1	8.6%	9.8%	-11.3%	10.0%	11.7µM*	11.9%
COC(=O)c1ccccc1NC(=O)CSc1nc2ccccc2nc1Cc1ccccc1OC	.	.	9.8%	.	.	.
CCOC(=O)C1CCCN(C(=O)Cn2nc(Cc3cccnc3)c3ccccc3c2=O)C1 (stereo not drawn)	.	7.3%	?	14.7%	7.38µM*	-5.2%
O=C(NCC1CCCO1)c1ccc(Oc2ccc([N+](=O)[O-])cc2)cc1 (stereo not drawn)	4.4%	-4.7%[2.29 µM]	-6.5%	-1.9%	1.47µM*	1.5%
CN1CCN(S(=O)(=O)c2ccc(NC(=O)c3cccc(F)c3)cc2)CC1	5.5%	4.1%	-5.9%	1.9%	-0.6%	-18.5%
Cc1ccc(Cl)cc1NC(=S)N1CCC(c2ccccc2)C1 (stereo not drawn)	11.7µM*	-16.5%	-3.2%	0.6%	?	1.0%
COc1ccccc1CCNC(=O)CCSc1nc(-c2ccco2)cc(C(F)(F)F)n1	8.28µM*	6.8%	?	?	-1.2%	-0.5%
O=C(NCCN1C(=O)S/C(=C\c2ccc(Cl)c([N+](=O)[O-])c2)C1=O)C1=COCCO1	-8.4%	-36.2%	?	11.2µM*	?	7.4%
O=C(CN1CCCCC1)Nc1nc(-c2ccccc2)cs1	.	-16.3%	-2.7%	?	33.3%	3.3%
CCOC(=O)c1c(CN2CCN(CCO)CC2)n(-c2ccccc2)c2cc(Br)c(O)cc12	2.08µM*	177.0%	-8.2%	?	1.65µM*	-8.1%
CCCNC(=O)C1CCC(Cn2c(=O)c3sccc3n(CC(=O)N3CCC(C)CC3)c2=O)CC1 (stereo not drawn)	.	.	5.1%	.	.	.

Source: PubChem BioAssay (National Center for Advancing Translational Sciences (NCATS))
